Among all 2,200 compounds or so, about 1,300 (59%) were called active. The set was probably picked from earlier hits. Only a sample is shown. Measured potencies and affinities stand elsewhere. A number with no mark means an inactive call. The rule behind the calls is not given here.
experiment: human monocytic cell viability reduction – S. typhimurium screen hits, cytotoxicity control for Salmonella PhoP regulon inhibitors, dose response (AID 2253); conditions: THP-1 viability, CellTiter-Glo luminescence, 72 h; series mostly up to 50 µM; viability: at the top concentration

| SMILES | viability |
| --- | --- |
| O=C1c2ccccc2C(=O)N1CCCc1nc(-c2ccccn2)no1 | 114% |
| O=C1c2ccccc2C(=O)N1Cc1nc(-c2ccccn2)no1 | 101% |
| CCOc1cc(CNn2cnnc2)ccc1OCC(=O)NC1CCCCC1 | 105% |
| Cc1ccccc1OCC(=O)N/N=C/c1ccco1 | 91.9% |
| O=C(COC(=O)/C=C/c1ccco1)Nc1cccc([N+](=O)[O-])c1 | 94.9% |
| CCOC(=O)/C=C1\SCC(=O)N1CC(=O)NC1CCCCC1 | 91.7% |
| CCn1c(Cc2ccccc2)nnc1SCC(=O)Nc1ccc(S(N)(=O)=O)cc1 | 89.3% |
| Cc1cc(C)c(NC(=O)COc2ccccc2C(=O)Nc2ccc3c(c2)oc2ccccc23)c(C)c1 | 96.5% |
| N/C(=N\OC(=O)COc1ccc(Cl)cc1)c1cccnc1 | 94.1% |
| c1ccc(CCNc2nc3ccccc3s2)cc1 | 85.5% |
| Cc1ccc(C(=O)Oc2ccc(C(=O)COC(=O)c3cnccn3)cc2)cc1 | 84.2% |
| COc1ccc(/C=C/C(=O)NCCc2nc3ccccc3[nH]2)cc1 | 92.5% |
| Nc1nnc(SCc2ccc(F)cc2Cl)s1 | 85.2% |
| O=C(CSc1nnc(-c2cccnc2)o1)OC1CCCCC1 | 85.3% |
| C/C(=N/NC(=O)Cc1cccn1C)c1ccccc1 | 83.9% |
| Cc1oc(CC(C)C)c(CN)c1C(=O)O | 91% |
| Cn1c(-c2ccc(N)cc2)nc2ccccc21 | 80.5% |
| CCOc1ccccc1Nc1nc2ccccc2n2cnnc12 | 102% |
| CCCn1c(N)nc2ccccc21 | 92.3% |
| CCCNC(=O)CN(C1CCCCC1)S(C)(=O)=O | 101% |
| O=C(CSc1n[nH]c(=O)[nH]c1=O)N/N=C/c1ccccc1 | 99.9% |
| COc1cc([N+](=O)[O-])ccc1NC(=O)CN(C)C | 90.2% |
| CC1CCc2cc(F)cc3c(=O)c(C(=O)O)cn1c23 (stereo not given) | 95.9% |
| CCN1C(=O)N/C(=C/c2ccc(Sc3ccc(C)cc3)o2)C1=O | 88.3% |

| SMILES | viability |
| --- | --- |
| O=C(Nc1cccnc1)c1cc(F)cc(F)c1 | 83.5% |
| COc1nccnc1NS(=O)(=O)c1ccc(NC(=S)NC(=O)c2cccnc2)cc1 | 83.2% |
| COc1nsnc1NS(=O)(=O)c1ccc(NC(=S)NC(=O)c2cccnc2)cc1 | 82.1% [at 25 µM] |
| Cc1cccc(C(=O)NC(=S)Nc2ccc(N3CCOCC3)cc2)c1 | 80.9% |
| COC(=O)Cc1ccc(NC(=S)N2CCN(c3ccc(F)cc3)CC2)cc1 | 103% |
| O=C(Nc1ccccc1)Oc1ccc[nH]c1=O | 95.3% |
| CCCOc1ccc(C(=O)N2CCCC2C(=O)O)cc1 (stereo not given) | 102% |
| O=C(Nc1ccccn1)NC1CCCCC1 | 88.2% |
| CC(C)Nc1cc(C(F)(F)F)nc(-c2ccccn2)n1 | 84.2% |
| COc1ccccc1NCCC(=O)OCC(=O)NC1CCCCCC1 | 100% |
| O=C(Nc1ccsc1C(=O)NC1CCCCC1)c1ccccc1 | 84.2% |
| O=S(=O)(c1ccc(NC(=S)Nc2ccc3c(c2)OCO3)cc1)N1CCOCC1 | 82.4% |
| C/C(=N\NC(=O)c1ccccc1)c1ccc2c(c1)OCO2 | 83.2% |
| COc1ccc(-c2cc(C(=O)Nc3ccc(S(=O)(=O)Nc4ncccn4)cc3)c3ccccc3n2)cc1 | 81.1% |
| O=C(Nc1nccs1)c1cc(-c2ccco2)nc2ccccc12 | 98.7% |
| N#CCCN(C(=O)CN1C(=O)NC2(CCCC2)C1=O)c1ccccc1F | 92.2% |
| c1ccc(CSc2nnc(-c3ccncc3)o2)cc1 | 97.8% |
| O=C(CSc1nnc(Cc2ccccc2)o1)NCCc1ccccc1 | 98.5% |
| O=C(NCCc1ccccc1)c1ccc2nc(-c3ccco3)c(-c3ccco3)nc2c1 | 87.4% |
| CCn1cc(C(=O)O)c(=O)c2cc(F)c(N3CCN(C(=S)NC(=O)c4cccc(F)c4)CC3)cc21 | 101% |
| Cc1ccc(C(=O)c2ccccc2C(=O)O)c(O)c1 | 93.6% |
| Cc1cc(C)cc(-n2c(C)cc(C=C(C#N)C#N)c2C)c1 | 108% |
| CCN(c1ccc(OCC(=O)OCC(=O)Nc2ccc(F)c(F)c2F)cc1)S(=O)(=O)c1ccccc1 | 93.2% |
| NC1CCN(c2nc3c(cc2F)c(=O)c(C(=O)O)cn3-c2ccc(F)cc2F)C1 (stereo not given) | 96.4% |

| SMILES | viability |
| --- | --- |
| CCOC(=O)C1=C(C)NC(=S)NC1c1ccc(OC(=O)c2ccco2)cc1 (stereo not given) | 80.1% |
| CCNC(=O)NC1(C(=O)Nc2ccc3c(c2)OCCO3)CCCCC1 | 102% |
| O=C(Nc1nc2ccc(SC(F)F)cc2s1)c1ccc2c(c1)S(=O)(=O)c1ccccc1C2=O | 92% |
| Cc1nn(C)c(C)c1S(=O)(=O)N1CCC(C(=O)NC2CCCCC2)CC1 | 87.9% |
| Cc1cccc(N2CCN(CC(=O)Nc3nccs3)CC2)c1C | 94.7% [at 25 µM] |
| O=c1cc(Cc2ccccc2)[nH]c(=S)[nH]1 | 89.9% |
| CC1CCc2c(N3CCC(O)CC3)c(F)cc3c(=O)c(C(=O)O)cn1c23 (stereo not given) | 81.6% |
| CC1(C)CC(=O)C=C(Nc2ccc(Br)cn2)C1 | 91.2% |
| Cc1nn(CCOc2ccccc2)c(=O)n1-c1ccc(F)cc1 | 101% |
| CCCn1c(/N=C/c2ccc3c(c2)OCO3)nc2ccccc21 | 102% |
| CCCn1c(NCCO)nc2ccccc21 | 96.2% |
| CC(Cl)C(=O)NNc1cccc(Cl)n1 (stereo not given) | 90.3% |
| S=c1nc(C2CCCCC2)[nH][nH]1 | 96.5% |
| Cc1cc(C)n2c(SCC(=O)NCc3ccco3)nnc2n1 | 110% |
| COc1ccc(C(=O)C(CO)Oc2ccccc2OC)cc1OC (stereo not given) | 88.4% |
| CCS(=O)(=O)Nc1cc(C(=O)OC)ccc1C(=O)OC | 94.7% |
| CCCCOC(=O)CSc1nc2c(c(=O)[nH]c(=O)n2C)n1C/C=C(\C)Cl | 95% |
| Cc1ccc(NC(=O)c2ccccc2)s1 | 95.6% |
| Cc1cc(C(=O)NCc2cccs2)cs1 | 88.3% |
| Brc1cccc(CNCc2cccs2)c1 | 101% |
| CCN(CC)Cc1c[nH]c2c(C(=O)OC)cccc12 | 85.1% |
| COCCn1c(-c2ccccc2F)n[nH]c1=S | 105% |
| O=C(CCN1CCCCC1)NCC1OCCc2ccccc21 (stereo not given) | 98.8% |
| CN1CCCC(OC(=O)c2ccc3c(c2)OCCO3)C1 (stereo not given) | 88.2% |

| SMILES | viability |
| --- | --- |
| O=C(CCNS(=O)(=O)c1cccc2nsnc12)Nc1ccc2c(c1)OCCO2 | 96.2% |
| S=c1[nH]nc(Cc2cccc3ccccc23)o1 | 104% |
| c1coc(CNc2c3c(nc4ncnn24)CCCC3)c1 | 95.3% |
| CCOc1ccc(/C=N/O)cc1 | 93% |
| CCN1CCN(C(=O)c2ccc(COc3ccc(Cl)cc3)o2)CC1 | 90% |
| CCOc1ccc(CCNC(=O)c2cc3sc(Cl)cc3n2C)cc1OCC | 82.6% |
| Cc1nc(N)sc1Cc1ccc2c(c1)OCO2 | 81.2% |
| CCSc1cc(N2CCCC2)nc(-c2cccc(C)c2)n1 | 92.8% |
| O=C(CN1C(=O)c2ccccc2C1=O)N1CCN(c2ccccn2)CC1 | 93.9% |
| CCN(Cc1ccccc1)C(=O)CN1C(=S)NC(C)(C)CC1C (stereo not given) | 105% |
| Cc1cccc(NC(=O)c2cc(N3C(=O)CCC3=O)ccc2Cl)n1 | 92.3% |
| CN1CCN(S(=O)(=O)c2ccc(-c3ccccc3)cc2)CC1 | 89.2% |
| CC1CCN(S(=O)(=O)c2cccc(C(=O)N(C)C3CCS(=O)(=O)C3)c2)CC1 (stereo not given) | 92% |
| COCCCNc1ccnc2c(Cl)cccc12 | 85.6% |
| CC(C)c1ccc(NC(=O)Nc2cc3sccc3n2C)cc1 | 89.7% |
| COc1ccc(Cl)cc1C(=O)Nc1ccc(NC(=O)c2ccco2)cc1 | 93.1% |
| CSc1cccc(NC(=O)c2ccco2)c1 | 91.9% |
| CCC(C)C(NC(=O)OCc1ccccc1)C(=O)OCN1C(=O)c2ccccc2C1=O (stereo not given) | 102% |
| COc1ccc(C(=O)Nc2cc(C)ccc2NC(=O)COc2ccccc2)cc1 | 81.1% |
| COC(=O)CCC(=O)Nc1ccc(OC)cc1 | 101% |
| Cc1sc(NC(=O)c2ccco2)c(CN2CCN(c3ccc(F)cc3)CC2)c1C | 89.5% |
| CCOC(=O)c1c(C)[nH]c(C)c1C(=O)CSc1ncccn1 | 81.8% |
| COc1cc(OC)cc(C(=O)N[C@H](C(=O)OCC(=O)Nc2ccc(C(N)=O)cc2)C(C)C)c1 | 89.5% |
| Cc1ccc(-c2nnc(SCC(=O)N3CCCc4ccccc43)n2N)cc1 | 82.7% |

| SMILES | viability |
| --- | --- |
| COC(=O)c1sccc1NC(=O)C1C2C=CC(O2)C1C(=O)O (stereo not given) | 90.1% |
| CN(C)c1nc(N)nc(Cn2ccnc2)n1 | 92.4% |
| O=C(Cc1cccs1)N(c1ccccc1)C1C=CS(=O)(=O)C1 (stereo not given) | 89.7% |
| CC1(C)CC(=O)C=C(Nc2ccccc2NC(=O)c2cnccn2)C1 | 101% |
| CC(=O)N(Cc1ccc(Cl)cc1)c1cnccn1 | 96.4% |
| CCn1cc(C(=O)NCCO)c(=O)c2cc(F)c(N3CCN(C)CC3)cc21 | 85.3% |
| COc1ccc(N2C(=O)C3CCCN3C2c2cccc(C)c2)cc1Cl (stereo not given) | 92.3% |
| CSc1nnc2c3c4c(sc3nc(-n3nc(C)cc3C)n12)COC(C)(C)C4 | 91.8% |
| Cc1ccc(C(=O)CSc2ncnc3sc4c(c23)CCCC4)cc1 | 95.6% |
| O=C(Nn1c(O)c(C=C2N=c3ccccc3=N2)sc1=S)c1ccc(Cl)cc1 | 93% |
| Cc1cc(=O)oc(C)c1C(=O)NCc1cccnc1 | 105% |
| Cc1ccc(C)c(C(=O)NCc2ccncc2)c1 | 84% |
| COc1ccc(Br)cc1C(=O)NCc1cccnc1 | 94% |
| S=C(Nc1ccc(Cl)c(Cl)c1)N1CCOCC1 | 85.7% |
| S=C(NCc1cccnc1)Nc1cccc(Cl)c1 | 97.7% |
| Cc1ccc(NC(=S)NCc2cccnc2)cc1 | 91.9% |
| C=CCSc1nnc(-c2ccc(Cl)cc2Cl)o1 | 80.3% |
| COc1c(N2CCN(C(=S)NC3CC4CCC3C4)C(C)C2)c(F)cc2c(=O)c(C(=O)O)cn(C3CC3)c12 (stereo not given) | 102% |
| CNC(=S)N1CCN(c2c(F)cc3c(=O)c(C(=O)O)cn(C4CC4)c3c2OC)CC1C (stereo not given) | 91.2% |
| COc1c(N2CCNC(C)C2)c(F)cc2c(=O)c(C(=O)O)cn(C3CC3)c12 (stereo not given) | 93.2% |
| COc1c(N2CCN(C(=S)Nc3ccc(F)cc3)C(C)C2)c(F)cc2c(=O)c(C(=O)O)cn(C3CC3)c12 (stereo not given) | 98.2% |
| CC(=O)Nc1c(C#N)c(C(C)(C)C)cn1C | 94.6% |
| COc1ccc(S(=O)(=O)N2Cc3ccccc3CC2C(=O)N2CCOCC2)cc1OC (stereo not given) | 87.6% |
| COc1ccc(N(CC(=O)Nc2ccccc2SC)S(C)(=O)=O)cc1OC | 88.8% |
